Experimental data as given in PubChem BioAssay (NCATS).
Records with an inconclusive call do not appear. Active and inactive are the calls of the source. Calls follow the shape of the dose curve; as a rule, active = well fitted inhibition curve with a large enough effect; inconclusive = small, poorly fitted or top-dose-only effect; inactive = flat fitted curve, though single readings scatter.

experiment: P-glycoprotein substrates identified in KB-8-5-11 adenocarcinoma cell line, qHTS therapeutic library screen (AID 1346987); details: KB-8-5-11 (P-gp overexpressing) viability, CellTiter-Glo, 72 h; series mostly up to 44.5 µM; activity change, negative = cytotoxicity: at the top concentration; also: nearly all actives have a fitted effect of over 65% in size
In short: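 P-gp-mediated resistance screen: KB-8-5-11 cells treated 72 h with compounds in dose-response. CellTiter-Glo viability.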
% is scaled to controls: 0 for no effect and ±100 for the full control effect; potency is read from the fitted curve at half-maximal effect.

Row | SMILES | activity change, negative = cytotoxicity | outcome | Potency
1 | C/C=C/C=C/C(O)=C1\C(=O)[C@]2(C)C3C(C(=O)CC/C=C/C)=C(O)C4(C)C1[C@]1(C)O[C@@]4(O)[C@@]3(C)O[C@@]12O | -6.58% [at 17.3 µM] (inactive) |  | 
2 | CC(C)c1ccc2c(c1)C(=O)CC1[C@@](C)(C(=O)O)CCC[C@]21C (some centres undefined) | 7.11% (inactive) |  | 
3 | CCC(Nc1ncnc2nc[nH]c12)c1nc2cccc(F)c2c(=O)n1-c1ccccc1 (centres undefined) | -4.15% (inactive) |  | 
4 | C[C@H]1C(=O)N2c3ccccc3[C@@]3(O)C[C@@H]4C(=O)N[C@](C)(c5nc6ccccc6c(=O)n54)N1[C@@H]23 | -5.43% [at 17.3 µM] (inactive) |  | 
5 | CC1CC2OC3(OC2C(C)(C)O)C1C1(C)CCC24CC25CCC(O[C@@H]2OC[C@@H](O)[C@H](O)[C@H]2O)C(C)(C)C5CC=C4C1(C)C3O (some centres undefined) |  | inactive [at 17.3 µM] | 
6 | CC(=O)O[C@H]1CC[C@H](C)[C@@]2(C)[C@H](OC(C)=O)c3c(C)coc3C(=O)[C@H]12 | -26.7% (inactive) |  | 
7 | CCC(COC)n1nnc2c(Nc3ccc(OC)cc3C)nc(C)cc21 (centres undefined) | -17.4% (inactive) |  | 
8 | COC(=O)C12CCC(C)C(C)C1C1=CCC3C4(C)CCC(OC(C)=O)C(C)(C)C4CCC3(C)C1(C)CC2 (centres undefined) | 0.509% [at 17.3 µM] (inactive) |  | 
9 | C=C(C)C1Cc2cc(C(=O)OC3OC(CO)C(O)C(O)C3O)ccc2O1 (centres undefined) | 3.68% (inactive) |  | 
10 | Cc1cccc(-c2[nH]c(Cc3cccc(C(N)=O)c3)nc2-c2ccc3nccnc3c2)n1 |  | inactive | 
11 | Cc1ccc(-c2ccc3ncc4c(c3n2)n(C2CCN(C(=O)[C@H](C)O)CC2)c(=O)n4C)cn1 |  |  | 0.164 µM (active)
12 | CC1=C(C(=O)O)/C(=C/CO[C@@H]2O[C@H](COC(=O)/C=C/c3ccc(O)cc3)[C@@H](O)[C@H](O)[C@H]2O)C(O)C1 (some centres undefined) |  | inactive [at 17.3 µM] | 
13 | CN1c2ccccc2C(=O)N2CCC3c4ccccc4NC3C21 (centres undefined) |  |  | 2.02 µM (active)
14 | C=CC(=O)Nc1cccc(CN2C(=O)N(c3c(Cl)c(OC)cc(OC)c3Cl)Cc3cnc(NCCCCN(CC)CC)nc32)c1 | 1.47% (inactive) |  | 
15 | O=C1OCC(c2ccccc2)=C1Cc1ccccc1 | -14.2% (inactive) |  | 
16 | CNC(=O)c1ccccc1Nc1nc(Nc2ccc3c(c2OC)CCC[C@@H](N2CCN(CCO)CC2)C3)ncc1Cl |  |  | 10.3 µM (active)
17 | CC1(C)CCCC2(C)C1CC(=O)C13CC(CCC12)C(O)(CO)C3 (centres undefined) | -21.3% (inactive) |  | 
18 | Cc1ccc(C)c(OCCn2cc(C(=O)O)c3ccccc32)c1 | 4.01% (inactive) |  | 
19 | COC(=O)CCSCc1ccc(-c2onc(C)c2NC(=O)OC(C)c2ccccc2Cl)cc1 (centres undefined) |  | inactive | 
20 | C[C@H](NC(c1cccc2[nH]c(=O)c(=O)[nH]c12)P(=O)(O)O)c1ccc(Br)cc1 (some centres undefined) | 9.66% (inactive) |  | 

Row | SMILES | activity change, negative = cytotoxicity | outcome | Potency
21 | Cc1cnc(NC(=O)Nc2cc(Br)c(C)cc2OCC2CNCCO2)cn1 (centres undefined) |  |  | 8.2 µM (active)
22 | CC(C)C(C(=O)N(C)C(C)C(N)=O)N(C)C(=O)C1CCCN1C(=O)/C=C/C=C/C(O)C(C)O (centres undefined) | 4.34% [at 17.3 µM] (inactive) |  | 
23 | Cc1cc(OCc2nnc(SC3CCCC3)n2-c2cccnc2)ccc1-c1ccc(S(C)(=O)=O)cc1 |  |  | 2.91 µM (active)
24 | C1CCC[C@H]2CCCN3CC[C@@H](CCCCCC[C@@H]4CCCN5CC[C@@H](CC1)O[C@@H]45)O[C@@H]23 |  | inactive [at 0.0709 µM] | 
25 | COc1cc(Nc2nc3c(s2)CCCC3c2ccc(F)cc2)ccc1-n1cnc(C)c1 (centres undefined) |  |  | 20.6 µM (active)
26 | CC1(CCOC2OC(CO)C(O)C(O)C2O)CCC23OC2(C1)C(O)CC1C(C)(C(=O)O)CCCC13C (centres undefined) |  | inactive [at 17.3 µM] | 
27 | C=C1C(=O)O[C@@H]2C/C(C)=C\C(=O)/C=C(\C)[C@@H](OC(=O)/C(C)=C\C)[C@H](O)[C@@H]12 |  |  | 4.04 µM (active)
28 | C=C1C(O)C(O)C2(CC3C(C)=CCC4C(C)(CO)CCCC34C)OC2C1O (centres undefined) | -3.22% (inactive) |  | 
29 | C/C=C1\[C@H](O[C@@H]2O[C@H](CO)[C@@H](O)[C@H](O)[C@H]2O)OC=C2C(=O)OCCc3ccc(O)c(c3)Oc3ccc(cc3)CCOC(=O)C[C@H]21 | -6.93% [at 17.3 µM] (inactive) |  | 
30 | NC(=O)[C@H]1CCS[C@@H]2C[C@]3(CCCN3C(=O)Cc3ccc(NC(=O)COc4ccc(Cl)cc4Cl)cc3)C(=O)N12 |  |  | 20.6 µM (active)
31 | Cc1cc(C)cc(C(=O)NOCCCCCC(=O)NO)c1 |  |  | 1.3 µM (active)
32 | CC(C)(C)c1ccc(S(=O)(=O)NCc2ccc(C(=O)Nc3cccnc3)cc2)cc1 |  |  | 1.16 µM (active)
33 | COC(=O)[C@@H](O)[C@H]1[C@@]2(C)CC3(O)[C@@H](C(=O)[C@H]2O)[C@]24O[C@]25CC(=O)O[C@@H](c2ccoc2)[C@]5(C)CCC4[C@]13C (some centres undefined) |  | inactive [at 17.3 µM] | 
34 | COc1c2ccoc2cc2oc(CO[C@@H]3O[C@H](CO)[C@@H](O)[C@H](O)[C@H]3O)cc(=O)c12 | -6.55% (inactive) |  | 
35 | CCNC(=O)Nc1ncc(-c2cc(-c3c(C)cc(OC)cc3C)nc(-c3cnccn3)n2)s1 | -2.31% (inactive) |  | 
36 | COc1cccc2cc3c(c(O[C@@H]4O[C@H](CO[C@@H]5O[C@H](CO)[C@@H](O)[C@H](O)[C@H]5O)[C@@H](O)[C@H](O)[C@H]4O)c12)C(C)OC3=O (some centres undefined) | -0.811% [at 17.3 µM] (inactive) |  | 
37 | CC(Oc1cc(-n2cnc3ccc(CN4CCN(C)CC4)cc32)sc1C(N)=O)c1ccccc1C(F)(F)F (centres undefined) |  |  | 2.59 µM (active)
38 | CC(=O)OC[C@@]12C(=O)C[C@@H](C)[C@]3(C[C@@H](c4ccoc4)O[C@H]3OC(C)=O)[C@H]1CCC[C@]21CO1 | -18.7% [at 17.3 µM] (inactive) |  | 
39 | CCOc1cc(C(=O)N2CCC(N3CCN(C)CC3)CC2)ccc1Nc1ncc2c(n1)N(C1CCCC1)c1ccccc1C(=O)N2C |  |  | 13 µM (active)
